ABHD5 PLIN5 PPI – blocks binding of human ABHD5 to perilipin-5. Q00G26+Q8WTS1. Split G. princeps luciferase complementation, luminescence, 4 h. inhibition, % at 4 µM. hit rate 0.78% among 360,000;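 active = inhibition above the mean inhibition across every tested compound plus 3 SD, cut at about 22% in these data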
Target sequence (Q00G26 whole entry, looked up): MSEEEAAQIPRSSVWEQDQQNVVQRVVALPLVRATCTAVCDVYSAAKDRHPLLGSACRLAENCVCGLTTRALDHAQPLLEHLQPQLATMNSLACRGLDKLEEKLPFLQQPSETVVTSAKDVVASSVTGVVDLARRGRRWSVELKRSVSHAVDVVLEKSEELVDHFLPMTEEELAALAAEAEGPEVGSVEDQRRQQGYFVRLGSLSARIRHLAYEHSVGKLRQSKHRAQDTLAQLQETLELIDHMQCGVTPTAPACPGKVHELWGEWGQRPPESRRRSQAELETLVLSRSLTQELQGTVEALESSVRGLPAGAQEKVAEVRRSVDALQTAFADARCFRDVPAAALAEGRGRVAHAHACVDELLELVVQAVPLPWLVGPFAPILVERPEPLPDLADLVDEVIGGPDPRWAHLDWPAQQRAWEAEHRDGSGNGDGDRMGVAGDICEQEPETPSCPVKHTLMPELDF
Target sequence (Q8WTS1 whole entry, looked up): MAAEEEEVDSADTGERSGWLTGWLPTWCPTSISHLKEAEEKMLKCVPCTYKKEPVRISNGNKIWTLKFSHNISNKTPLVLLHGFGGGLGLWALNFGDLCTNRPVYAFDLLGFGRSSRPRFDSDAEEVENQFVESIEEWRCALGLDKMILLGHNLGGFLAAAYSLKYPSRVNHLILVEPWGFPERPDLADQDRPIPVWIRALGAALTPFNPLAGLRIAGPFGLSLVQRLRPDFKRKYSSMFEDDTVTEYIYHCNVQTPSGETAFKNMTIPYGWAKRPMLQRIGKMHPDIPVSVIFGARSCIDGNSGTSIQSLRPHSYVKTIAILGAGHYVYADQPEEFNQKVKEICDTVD
rCAG RNA binder – molecules binding r(CAG) RNA repeats; hit rate 1.3% among 370,000; r(CAG) RNA repeat, TO-PRO-1 dye displacement fluorescence; inhibition, % at 3 µM;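 active = inhibition above the plate cutoff, the mean of all test compounds on that plate plus 3 SD, cut at about 35% in these data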;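 also: higher means more dye released from RNA so lower well fluorescence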
MBD2 DNA inh – blocks human MBD2 binding to methylated DNA; Q9UBB5; TR-FRET, MBD2 binding to methylated oligonucleotide; inhibition, % at 4.4 µM; hit rate 0.31% among 370,000; in the data active = inhibition above about 13%
UHRF1 MBD2 ctr – blocks human UHRF1 binding to methylated DNA. Q96T88. UHRF1 binding to methylated oligo, TR-FRET. inhibition, % at 4.4 µM. hit rate 0.75% among 370,000. AID 687016; in the data active = inhibition above about 21%;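 also: UHRF1 SRA domain binding a hemimethylated CpG hairpin DNA probe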
PRMT1 FP inh – PRMT1 (human) inhibition, primary screen | inhibition, % at 2.79 µM | Q99873 | hit rate 1.3% among 370,000 | AID 652257 | recombinant PRMT1, activity-based probe fluorescence polarization;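 active = inhibition above about 21% made by adding two undisclosed values, limit read from the data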
LEDGF integ inh – blocks HIV-1 LEDGF/p75-dependent DNA integration. TR-FRET IN-LEDGF/p75 DNA integration, Eu/Cy5. inhibition, % at 3.7 µM. hit rate 0.64% among 370,000;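 active = inhibition above the screen-wide mean plus 3 SD, cut at about 13% in these data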;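 also: signal is the Cy5 over europium emission ratio at 671 and 618 nm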
IN multimer up – activates HIV-1 integrase multimerization in LEDGF counter-screen; activation, % at 7.7 µM; TR-FRET HIV-1 integrase multimerization, biochemical; shares compounds with LEDGF integ inh; hit rate 17% among 2,000; in the data active = activation above about 8.9%
TR-FRET interf – counter-screen for LEDGF/p75 integration inhibitors: TR-FRET optical interference; inhibition, % at 7.7 µM; shares compounds with LEDGF integ inh; TR-FRET optical interference counterscreen, HIV-1 IN multimerization; 2,000 tested, under 10 active;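 active = inhibition above the mean over all tested compounds plus 3 SD, which no compound reached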
LEDGF integ conf – LEDGF/p75-dependent HIV-1 integration inhibition, confirmation. TR-FRET LEDGF/p75-dependent HIV-1 integration, biochemical. hit rate 36% among 2,000. inhibition, % at 3.7 µM. AID 1053136. shares compounds with LEDGF integ inh; in the data active = inhibition above about 14%
Of the large screens only hits and unclear results are named; the others gave an inactive call (follow-up assays come after a bar, where shown). Sampled rows, rich in hits. Any-hit rate of the full collection: about 4.1%.

COC(=O)COc1c(/C=C\c2nc(O)c([N+](=O)[O-])c(=O)[nH]2)cccc1OC	none
O=[N+]([O-])c1ccc(O)c(C=Nc2cccc3ncccc23)c1	LEDGF integ inh 20 | IN multimer up inactive | TR-FRET interf inactive | LEDGF integ conf inactive
COc1ccc(C[C@@H]2CN3C(=NC[C@@H]3C)N2C[C@H](C)NC(=O)CCC2CCCCC2)cc1	LEDGF integ inh 52.0 | IN multimer up inactive | TR-FRET interf inactive | LEDGF integ conf inactive
N#Cc1cc2ccc(N3CCOCC3)cc2cc1C#N	LEDGF integ inh 31 | IN multimer up inactive | TR-FRET interf inactive | LEDGF integ conf inactive
COC(=O)C1CN(Cc2cn(Cc3ccc(C)cc3)nn2)CCS(=O)(=O)N1Cc1ccc(C)cc1 (centres undefined)	none (no result: ABHD5 PLIN5 PPI)
COc1cccc(CNC(=O)C2CCCN(S(=O)(=O)c3c(C)noc3/C=C/N(C)C)C2)c1 (centres undefined)	none
CC(C)[C@H](NC(=O)c1ccccc1)C(=O)N1CCC[C@H]1C(=O)NCCc1ccccc1Cl	none (no result: ABHD5 PLIN5 PPI)
CC(C)CSc1nnc(-c2ccco2)n1C	LEDGF integ inh 23 (no result: ABHD5 PLIN5 PPI) | IN multimer up inactive | TR-FRET interf inactive | LEDGF integ conf inactive
Cc1cccc(NC(=O)COC(=O)[C@@H]2CCCN2C(=O)c2cccs2)c1	LEDGF integ inh 28 | IN multimer up inactive | TR-FRET interf inactive | LEDGF integ conf inactive
CC(C)=CCC[C@@]1(C(=O)O)[C@@H]2C/C=C(\C)CC/C=C(\C)CC[C@H]1[C@]1(CC2)CO1	none (no result: ABHD5 PLIN5 PPI)
Clc1ccccc1OCCn1nnc2ccccc21	LEDGF integ inh 29 | IN multimer up inactive | TR-FRET interf inactive | LEDGF integ conf inactive
Cc1ccc(Cn2cc(CN3[C@H](CC(C)C)COc4cc(Br)ccc4S3(=O)=O)nn2)cc1	none (no result: ABHD5 PLIN5 PPI)
CCOC(=O)N1CCc2c(sc(NC(=O)CN3CCN(C)CC3)c2C(=O)Nc2ccccc2)C1	none
COC(=O)c1cc2c(c3c4cc(OC)ccc4n(S(C)(=O)=O)c13)C(=O)N(C)C2	none (no result: ABHD5 PLIN5 PPI)
O=C(CSc1nnc(-c2ccccc2)n1Cc1ccco1)Nc1ccc(S(=O)(=O)N2CCCC2)cc1	none
CCCC#C/C(CCC)=C1\c2ccccc2C(=O)N1c1ccccc1	none (no result: ABHD5 PLIN5 PPI)
C[C@@H]1O[C@@H](O[C@@H]2[C@@H](O)[C@H](OCCc3ccc(O)c(O)c3)O[C@H](CO)[C@H]2OC(=O)/C=C/c2ccc(O)c(O)c2)[C@H](O)[C@H](O)[C@H]1O	PRMT1 FP inh 24.6, LEDGF integ inh 86.5 | IN multimer up 36.6 | TR-FRET interf inactive | LEDGF integ conf 88.4
O=C(Cc1c[nH]c2ccccc12)Nc1ccc(Nc2cccnc2)cc1	none (no result: ABHD5 PLIN5 PPI)
Cc1cccc(NC(=S)N(CCN(C)C)C(C)c2ccccn2)c1 (centres undefined)	LEDGF integ inh 92 | IN multimer up inactive | TR-FRET interf inactive | LEDGF integ conf inactive
CCCCN1C(=O)C(=Nc2cccc3cnccc23)c2ccccc21	LEDGF integ inh 16 | IN multimer up inactive | TR-FRET interf inactive | LEDGF integ conf 23
COCc1[nH]nc2c1C(c1ccc(C)cc1)N(Cc1ccccc1)C2=O (centres undefined)	none (no result: ABHD5 PLIN5 PPI)
Cc1noc(/C=C/N(C)C)c1S(=O)(=O)N1CCC(C(=O)O)CC1	LEDGF integ inh 17 | IN multimer up inactive | TR-FRET interf inactive | LEDGF integ conf inactive
O=C(COC(=O)c1ccc(Sc2ncn[nH]2)c([N+](=O)[O-])c1)Nc1cccc(Cl)c1F	none (no result: ABHD5 PLIN5 PPI)
COc1ccc(NCc2nc3ccccc3n2C)cc1	none
O=C(O)c1ccc(CCCc2ccccc2)cc1	none
CCN(C[C@H]1N[C@@](Cc2ccccc2)(C(=O)OC)[C@H]2C(=O)N(Cc3ccccc3)C(=O)[C@@H]12)S(=O)(=O)c1ccc(C(F)(F)F)cc1	LEDGF integ inh 25 | IN multimer up inactive | TR-FRET interf inactive | LEDGF integ conf inactive
COC(=O)C1CN(Cc2ccc(OC)cc2)CCS(=O)(=O)N1Cc1cn(Cc2ccc(C)cc2)nn1 (centres undefined)	none (no result: ABHD5 PLIN5 PPI)
CCCCC1O[C@@H](C)[C@@H]2CN3CCc4c([nH]c5ccccc45)[C@@H]3C[C@@H]2N1C (some centres undefined)	none (no result: ABHD5 PLIN5 PPI)
CC(NC(=O)C(NC(=O)OCc1ccccc1)C(C)O)C(=O)OCc1ccccc1 (centres undefined)	none (no result: ABHD5 PLIN5 PPI)
O=C1NC(=O)/C(=C\c2ccc(O)cc2O)S1	LEDGF integ inh 20 | IN multimer up 48 | TR-FRET interf inactive | LEDGF integ conf 66
CN(C)CCCNc1cc(O)c2ncccc2c1	LEDGF integ inh 30 | IN multimer up inactive | TR-FRET interf inactive | LEDGF integ conf 40
COC(=O)[C@]12C[C@H](CC(=O)NCCc3ccccc3OC)C(=O)N(Cc3ccco3)C1=C[C@H](C1CCCC1)O[C@@H]2C	none (no result: ABHD5 PLIN5 PPI)
COC(=O)[C@]1(C)N[C@H](CN(C)S(=O)(=O)c2ccc(C(F)(F)F)cc2)[C@@H]2C(=O)N(C)C(=O)[C@@H]21	LEDGF integ inh 36 | IN multimer up inactive | TR-FRET interf inactive | LEDGF integ conf inactive
CC(=O)c1cccc(-c2ccc3c(c2)C(C)(Cc2ccc(S(C)(=O)=O)cc2)C(=O)N3)c1 (centres undefined)	LEDGF integ inh 48 | IN multimer up inactive | TR-FRET interf inactive | LEDGF integ conf inactive
NS(=O)(=O)c1cccc(NC(=O)c2cccc(-c3ccc(O)cc3)c2)c1	LEDGF integ inh 18 | IN multimer up inactive | TR-FRET interf inactive | LEDGF integ conf inactive
c1ccn2c(c1)nc1c2nc2ccccn21	LEDGF integ inh 14 | IN multimer up inactive | TR-FRET interf inactive | LEDGF integ conf inactive
Cc1ccc(S(=O)(=O)Nc2cc(C(=O)N3CCOCC3)ccc2N2CCCCC2)cc1	LEDGF integ inh 25 | IN multimer up inactive | TR-FRET interf inactive | LEDGF integ conf inactive
O=c1[nH]c(-c2ccccc2)nn1-c1ccc(Br)cc1Br	LEDGF integ inh 26 | IN multimer up inactive | TR-FRET interf inactive | LEDGF integ conf inactive
CC(C)[C@@H]1Cc2[nH]n(C)c(=O)c2[C@H](c2ccc(F)cc2)O1	LEDGF integ inh 87 | IN multimer up inactive | TR-FRET interf inactive | LEDGF integ conf inactive
COc1cccc(=O)c2c(C)n(C)c(C)c12	UHRF1 MBD2 ctr 21.9, LEDGF integ inh 35.6 | IN multimer up inactive | TR-FRET interf inactive | LEDGF integ conf inactive
Cc1cc(CC(=O)O)c2oc(-c3ccoc3)cc(=O)c2c1	UHRF1 MBD2 ctr 25, LEDGF integ inh 15 (no result: ABHD5 PLIN5 PPI) | IN multimer up inactive | TR-FRET interf inactive | LEDGF integ conf 29

Source: PubChem (The Scripps Research Institute Molecular Screening Center)
